Screening data deposited in PubChem BioAssay by National Center for Advancing Translational Sciences (NCATS).
The sample as a whole holds a higher share of hits than the screen did.
HTT cytoprotect: Huntington cell model cytoprotection by ATP luminescence | Potency, µM (highest dose often 56.4 µM), hits mostly activators | PC12 HTT-Q103 induced, cytoprotection, ATP luminescence, 40 h | 230,000 compounds, 0.14% hits | AID 1471; note: nearly all actives have a fitted effect of over 45% in size
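Compounds added alongside 100 nM tebufenozide, which induces toxic Q103 huntingtin exon 1-GFP in stable PC12 cells; surviving cells quantified by luminescent ATP measurement. Medium: phenol red-free DMEM, 5% equine and 5% calf serum.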
HTT aggregate: mutant huntingtin aggregation inhibition; 220,000 compounds, 1.1% hits; Potency, µM (highest dose often 46.1 µM), most hits filed as inhibitors; PC12 HttQ103-GFP aggregates, Acumen cytometry, 40 h; note: nearly all actives have a fitted effect of over 60% in size
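Inducible Q103 Huntingtin exon 1–GFP PC12 line, 1500 cells/well in phenol red free DMEM with 5% equine and 5% calf serum. Tebufenozide 100 nM induced expression; compounds titrated; aggregates quantified by cytometry.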
PNC assembly inh: inhibitors of perinucleolar compartment assembly. PC3M PTB-GFP, PNC prevalence imaging, 16 h; stronger effect = lower value. activity change (PNC), negative = inhibition, % at 10 µM. 140,000 compounds, 3.1% hits;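 active = readout at or below -70, meaning at least 70% loss of cells showing the perinucleolar compartment, a nuclear body marking cancer cells; inconclusive = readout between -30 and a set limit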
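Read-out is percentage of cells bearing a perinucleolar compartment, from automated 20x imaging of fixed, Hoechst-stained PC3M PTB-GFP cells. Cells were seeded 4 h, then exposed 16 h to compound (23 nl of library stock) in duplicate plates.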
A number is an active result; 0 = inactive; ? = inconclusive; - = not tested or not shown; ! = a repeat was not active; [ ] = another dose, or the depositor's remark. Unless noted, calls come from the whole dose curve; as a rule, active = well fitted curve in the direction sought with a large enough effect; inconclusive = small, poorly fitted or top-dose-only effect, or another doubt; inactive = no such curve, though single readings can be large; an effect the other way counts as inactive or inconclusive.

SMILES	HTT cytoprotect	HTT aggregate	PNC assembly inh
Nc1ccc2c(c1)C(=O)c1ccccc1C2=O	0	-	-
COc1ccc(OCCSc2nnc3sc4ccccc4n23)cc1	0	?	0
c1ccc(C(c2c[nH]c3ccccc23)c2c[nH]c3ccccc23)nc1	?	0	0
CC(=O)C1=C(C)NC(SCSc2ccccc2)=C(C#N)C1c1cccnc1 (centres undefined)	0	0	-86.4
O=C(NCc1ccc(F)cc1)C1CCCN(S(=O)(=O)c2cccnc2)C1 (centres undefined)	0	0	0
COc1ccc(C)cc1S(=O)(=O)N(C)CC(=O)NC1CCCCCC1	-	0	-
Cn1c(=N)c(S(=O)(=O)c2ccc(F)cc2)cc2c(=O)n3ccccc3nc21	0[0.074 µM]	0	0
CCN(CC)C1CCS(=O)(=O)C1 (centres undefined)	0	0	-
CN(C(=O)c1ccc2c(=O)n3c(nc2c1)CCCCC3)c1ccccc1Cl	0[10 µM]	0[9.22 µM]	-
Cc1ccc(C)c(NC(=O)CNS(=O)(=O)c2ccccc2)c1	0[0.074 µM]	0	-80.4
COc1ccc(S(=O)(=O)Nc2cc(Sc3ncn[nH]3)c(O)c3ccccc23)cc1	0	0[9.22 µM]	0
CC[C@@H](Nc1ncnc2c1oc1ccccc12)C(=O)O	0[10 µM]	0[9.22 µM]	-
Cc1ccc(CN2CC(C(=O)Nc3cccc(S(=O)(=O)N4CCCCC4)c3)CC2=O)cc1 (centres undefined)	0[10 µM]	0	0
Cc1cc(C(=O)N2CCN(c3ncccn3)CC2)c(C)o1	0[10 µM]	0	?
Cn1cc(Cl)c(C(=O)NC2CCCCCC2)n1	0[10 µM]	0	0
Cc1nc2nc(-c3ccccc3)cc(=O)n2[nH]1	0[0.074 µM]	0	?
O=S(=O)(N1CCCCC1)N1CCN(CC(O)COc2ccc3cc(Br)ccc3c2)CC1 (centres undefined)	0	0	0
CCOC(=O)c1oc2cccc(O)c2c1C	0	0	0
CCOC(=O)c1ccccc1O	0	0	-
CCOc1ccc(NCc2nc3ccccc3n2CCOc2ccccc2)cc1	-	0	-113.4
Oc1ccccc1	0	-	-
CC[C@@H](C)CN1C(=O)N[C@@H](c2ccccc2)C(C(=O)OC)=C1C	0[10 µM]	-	-
Cc1ccc(OCCOC(=O)Cn2nc(C)c([N+](=O)[O-])c2C)cc1	0	0	-
CCC(Sc1nc(C)cc(C)n1)C(=O)Nc1ccc(S(N)(=O)=O)cc1 (centres undefined)	0[10 µM]	0[9.22 µM]	-
COc1ccc(CNC(=O)c2cccs2)cc1	0	0	-100
SMILES	HTT cytoprotect	HTT aggregate	PNC assembly inh
COc1ccc(CCNC(=O)c2cc(C(C)C)on2)cc1OC	0	0	0
CCOc1ccccc1C(=O)Nc1ccccc1C(N)=O	0[0.074 µM]	0	0
COc1cc(CCC(=O)OCC(=O)Nc2ccccc2OC(F)F)cc(OC)c1OC	0	0	-
CN(C(=O)COc1ccc(C(C)(C)C)cc1)C1CCS(=O)(=O)C1 (centres undefined)	0[10 µM]	0	-120
CCOC(=O)c1c[nH]c2c(C)ccc(Cl)c2c1=O	0	0	-
COc1ccc(/C=C/c2cc(-c3ccc(C)cc3)o[n+]2C)cc1	0	4.47µM	0
CCn1c(Sc2nc(C)nc3scc(-c4cccs4)c23)n[nH]c1=O	-	?	0
Cc1ccccc1C(=O)NCC(=O)NNC(=S)NC(=O)c1ccccc1C	-	0	0
CC/C=C\C/C=C\C/C=C\C/C=C\C/C=C\C/C=C\CCC(=O)NCCO	0	-	-
O=C(O)C1CCN(c2ccc(Cl)nn2)CC1	0	?	-
Cc1cc(C)nc(NS(=O)(=O)c2ccc(NC(=O)c3ccc(N4C(=O)CCC4=O)cc3)cc2)n1	0[10 µM]	0	-101.5
O=C(Cn1c(=O)[nH]c2ccsc2c1=O)NC1CCCCCC1	?	0	-100
CCCCN(CC)CCCNC(=O)c1csc2c1CCCCC2	0	0	-
CC1CCC(C(C)C)C(OC(=O)C[n+]2cc(-c3ccc(Cl)cc3)n3c2CCCCC3)C1 (centres undefined)	0[10 µM]	12.6µM	-
COc1ccc2nc3ccccc3nc2c1NC(=O)c1ccccc1Cl	0[10 µM]	0[9.22 µM]	-
COc1ccc(N(CC(=O)N2CCN(Cc3ccc4c(c3)OCO4)CC2)S(=O)(=O)c2ccc(F)cc2)cc1	0[10 µM]	0[9.22 µM]	-
CC1(C)C[C@@H]2C[C@@](C)(CN2C(=O)c2ccccc2)C1	0[10 µM]	0[9.22 µM]	-
N#CC1=C(S)N(c2ccc(F)cc2)C(c2cccs2)NC1=O (centres undefined)	0	0	0
O=C(NCc1ccco1)c1ccc(=O)oc1	0	0	-82.9
COc1ccc2nc(SCC(=O)Nc3ccccc3)[nH]c2c1	-	0	-107
CCC(=O)N/N=C(\C)CC(=O)Nc1ccc(F)cc1	0	0	-
Cc1c(O)nc(SCC(=O)Nc2ccc3c4c(cccc24)CC3)n(-c2ccccc2)c1=O	-	0	-113
O=c1cc(O)cc(/C=C\c2ccc(O)c(O)c2)o1	0[1.9 µM]	-	-
N#C/C(=C\c1cn(Cc2ccc(C#N)cc2)c2ccccc12)C(=O)NCc1cccs1	0[10 µM]	?	-116
CC#CCN(CC#CC)S(=O)(=O)c1ccc(S(=O)(=O)N2CCOCC2)cc1	0[10 µM]	0	-105.5
SMILES	HTT cytoprotect	HTT aggregate	PNC assembly inh
CCN(c1cccc(C)c1)S(=O)(=O)c1c(C)[nH]c(=O)[nH]c1=O	0	0	0
CCn1c(CNc2nc(-c3ccccc3)cs2)nnc1SCC(=O)NCc1ccco1	0[10 µM]	0	0
O=C(Nc1ccccn1)c1nc(-c2ccccc2)n(-c2ccccc2)n1	0[10 µM]	0	0
C/C(Cl)=C\CNC(C)c1ccccc1 (centres undefined)	0[10 µM]	0	0
COCCOC(=O)c1[nH]c2c(c1C)C(=O)CC(c1ccccc1)C2 (centres undefined)	0[10 µM]	?	-100
Cn1cc([N+](=O)[O-])c(C(=O)Nc2ccn(Cc3c(F)c(F)cc(F)c3F)n2)n1	10µM	-	?
Cc1cc(Cl)c(S(=O)(=O)NC2CCCCC2)cc1OCC(=O)Nc1nncs1	0[0.074 µM]	0	-119
CSc1ccccc1C(=O)Nc1cccc(N(C)S(C)(=O)=O)c1	0	0	?
CCCCCCN=CC1=C(O)CC(C)(C)CC1=O	0[0.074 µM]	0	0
O=C(O)c1cccc(Oc2ccccc2[N+](=O)[O-])c1	0[10 µM]	0	-116.4
COC(=O)CNC(c1ccccc1)c1cc(Br)ccc1NC(C)=O (centres undefined)	3.16µM	0[9.22 µM]	-
Cc1ccc(C)n1N1C(=O)/C(=C\c2ccc(Cl)cc2)SC1=S	0	0	0
CC(C)n1c(-c2cccnc2)nc2cnccc21	0[10 µM]	?	-100
Cc1nc2sc(C(c3cccs3)N3CCN(C(=O)c4ccco4)CC3)c(O)n2n1 (centres undefined)	0[10 µM]	0	0
CCN1C(=C2C(=O)c3ccccc3C2=O)C=Cc2ccccc21	0	0[9.22 µM]	0
CCc1ccc(OCC(=O)N(C)C2CCS(=O)(=O)C2)cc1 (centres undefined)	0	?	0
O=C(CSc1nnc(Cc2ccccc2)o1)c1ccccc1	0[10 µM]	0[9.22 µM]	-
CN1C(=O)CSc2ccc(NC(=O)N3CCN(c4ccccn4)CC3)cc21	0[10 µM]	?	0
CC(=O)Nc1cccc(OCC(=O)Nc2ccc(F)cc2)c1	0	0	0
COc1ccc(OC)c(NC(=O)C23CCC(C)(C(=O)C2)C3(C)C)c1 (centres undefined)	0[0.074 µM]	0	-86
COc1ccc(C(=O)Cn2nnc(-c3ccccc3NC(=O)C3CCCCC3)n2)cc1	0	12.6µM	0
Cc1ccc(N2C(=O)CC(c3c[nH]c4ccccc34)C2=O)cc1 (centres undefined)	0	0	-
COC(=O)Cn1nc(-c2ccccc2)n(-c2ccccc2)c1=S	0	0	0
CCSc1nnc(NC(=O)c2c(-c3ccccc3Cl)noc2C)s1	0	0	0
